# Experimental data: PMC4336329 (PLoS ONE, 2015)
# In all, about 310,000 compounds went through this assay and about 14,000 (4.5%) showed an effect of 50% or more. The effect is printed as a negative number. The full list was thinned out, with strong results kept by preference.
# Target: human ether-à-go-go-related gene (hERG) potassium channel (human, UniProt Q12809)
# Experiment: primary screen, population patch clamp on CHO cells stably expressing hERG; higher = less effect of the substance
# 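Note: peak tail current of the secondary pulse compared with the same well before compound.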
# human ether-à-go-go-related gene (hERG) potassium channel, sequence (Q12809 whole entry, looked up): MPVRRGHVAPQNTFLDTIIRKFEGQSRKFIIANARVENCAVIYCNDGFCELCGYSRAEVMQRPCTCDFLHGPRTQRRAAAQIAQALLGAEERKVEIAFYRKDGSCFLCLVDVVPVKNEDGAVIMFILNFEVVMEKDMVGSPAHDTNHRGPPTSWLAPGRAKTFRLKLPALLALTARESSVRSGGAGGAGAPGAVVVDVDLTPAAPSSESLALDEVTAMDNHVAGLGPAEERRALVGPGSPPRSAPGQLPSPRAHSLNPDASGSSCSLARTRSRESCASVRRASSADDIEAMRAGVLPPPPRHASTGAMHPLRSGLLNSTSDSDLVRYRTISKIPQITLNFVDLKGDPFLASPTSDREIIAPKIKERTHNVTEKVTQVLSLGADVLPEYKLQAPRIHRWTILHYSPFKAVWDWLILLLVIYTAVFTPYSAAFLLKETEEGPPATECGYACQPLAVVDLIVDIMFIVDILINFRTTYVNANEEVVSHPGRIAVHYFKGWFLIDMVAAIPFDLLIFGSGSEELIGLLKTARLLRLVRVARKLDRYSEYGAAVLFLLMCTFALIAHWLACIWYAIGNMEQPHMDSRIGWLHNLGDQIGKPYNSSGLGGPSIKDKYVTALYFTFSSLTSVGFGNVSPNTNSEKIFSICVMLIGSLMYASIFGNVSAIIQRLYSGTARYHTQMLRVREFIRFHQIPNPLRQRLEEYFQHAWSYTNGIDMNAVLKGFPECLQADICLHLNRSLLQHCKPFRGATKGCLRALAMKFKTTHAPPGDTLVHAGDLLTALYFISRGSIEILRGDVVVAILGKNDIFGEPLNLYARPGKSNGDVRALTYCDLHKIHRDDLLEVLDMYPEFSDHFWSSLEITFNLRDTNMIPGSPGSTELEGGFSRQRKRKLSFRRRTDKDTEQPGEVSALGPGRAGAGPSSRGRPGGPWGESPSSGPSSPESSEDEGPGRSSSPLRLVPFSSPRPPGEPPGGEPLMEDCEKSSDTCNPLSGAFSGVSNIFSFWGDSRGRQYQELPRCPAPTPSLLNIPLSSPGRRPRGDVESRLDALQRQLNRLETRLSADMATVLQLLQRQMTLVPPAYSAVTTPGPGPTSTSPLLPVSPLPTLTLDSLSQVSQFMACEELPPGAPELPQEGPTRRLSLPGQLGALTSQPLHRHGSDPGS
row,SMILES,"hERG current change (%, negative = inhibition) at 10uM [%]"
1,COc1ccc(CC2(CO)CCN(C(=O)NCc3ccccc3)CC2)cc1,-2.8
2,Cc1ccc(S(=O)(=O)N2CCN(C(=O)CCOc3cc(C)ccc3C)CC2)cc1,-32.8
3,COc1ccc(C(=O)Nc2cccc(/C=C(\CCC(=O)O)c3nc4ccccc4s3)c2)cc1,8.59
4,N#C/C(=C/c1ccc(-c2ccccc2[N+](=O)[O-])o1)C(=O)NCCN1CCCCC1,-69.1
5,COCCCNC(=O)Cn1cc2c(n1)CCC(C)C2 (stereo not drawn),1.99
6,COc1ccc(OC)c(/C=C/C(=O)OCC(=O)Nc2nnc(-c3ccccc3)o2)c1,-3.14
7,CCOC(=O)C1CCN(C(=O)c2cc3c(s2)-c2ccccc2OC3)CC1,-38.9
8,O=C(CCN1CCCCC1)N=Nc1c(O)[nH]c2ccccc12,11.3
9,O=c1c2ccccc2nc(/C=C/c2ccc(O)cc2)n1CCc1ccccc1,-17.3
10,COc1ccccc1CCN1CCCC(CN(C)C(=O)CCC(=O)N(C)C)C1 (stereo not drawn),9.14
11,CCN(CC(=O)NCc1ccc(F)cc1)C(=O)Cc1c(F)cccc1Cl,-37.6
12,Cl.NS(=O)(=O)c1ccc(CCNCc2cccnc2)cc1,18.4
13,O=C(Cn1nc(CNc2ccc(Cl)cc2)[n+]2c1CCCCC2)c1ccc(Cl)cc1.[Br-],-8.17
14,CCOC(=O)CNC(=O)N(CCOC)CC1CCCN(C2Cc3ccccc3C2)C1 (stereo not drawn),-28.5
15,COc1ccc(/C=C/C(=O)NC(C)(C)C)cc1S(=O)(=O)N1CCOCC1,-15.2
16,Cc1sc2ncnc(N3CCN(S(=O)(=O)c4ccccc4)CC3)c2c1C,-18.6
17,CCN(CC)CCNCc1ccc(Br)cc1OCC(=O)NCc1ccccc1.Cl,-67.2
18,O=C(C[n+]1cc(-c2ccccc2)n2c1CCCCC2)c1ccc(Br)cc1.[Br-],-52.7
19,Cc1cccc(NC(=O)CN(C)S(=O)(=O)c2ccc3c(c2)n(C)c(=O)c(=O)n3C)c1C,-7.72
20,CCCCC(CC(C)O)c1n[nH]c(=S)n1-c1ccccc1 (stereo not drawn),3.1
21,COc1ccc(COc2ccc3ccc(=O)oc3c2)cc1,9.33
22,CCOc1ccc(C2C3=C(CC(C)(C)CC3=O)N(CC(=O)O)C3=C2C(=O)CC(C)(C)C3)cc1OCC,5.47
23,Cc1ccc(CS(=O)Cc2ccc(C(=O)NC3CCCCC3)o2)cc1 (stereo not drawn),2.31
24,C/C=C/c1ccc(OCCCNC2CCCC2)c(OC)c1.O=C(O)C(=O)O,-57.6
